{"source": "PubChem BioAssay AID651650", "about": "(Sanford-Burnham Center for Chemical Genomics, 2012)", "data": [{"biological_target": "Neuropilin-1 (Homo sapiens) (UniProt O14786)", "sequence (O14786 whole entry, looked up)": "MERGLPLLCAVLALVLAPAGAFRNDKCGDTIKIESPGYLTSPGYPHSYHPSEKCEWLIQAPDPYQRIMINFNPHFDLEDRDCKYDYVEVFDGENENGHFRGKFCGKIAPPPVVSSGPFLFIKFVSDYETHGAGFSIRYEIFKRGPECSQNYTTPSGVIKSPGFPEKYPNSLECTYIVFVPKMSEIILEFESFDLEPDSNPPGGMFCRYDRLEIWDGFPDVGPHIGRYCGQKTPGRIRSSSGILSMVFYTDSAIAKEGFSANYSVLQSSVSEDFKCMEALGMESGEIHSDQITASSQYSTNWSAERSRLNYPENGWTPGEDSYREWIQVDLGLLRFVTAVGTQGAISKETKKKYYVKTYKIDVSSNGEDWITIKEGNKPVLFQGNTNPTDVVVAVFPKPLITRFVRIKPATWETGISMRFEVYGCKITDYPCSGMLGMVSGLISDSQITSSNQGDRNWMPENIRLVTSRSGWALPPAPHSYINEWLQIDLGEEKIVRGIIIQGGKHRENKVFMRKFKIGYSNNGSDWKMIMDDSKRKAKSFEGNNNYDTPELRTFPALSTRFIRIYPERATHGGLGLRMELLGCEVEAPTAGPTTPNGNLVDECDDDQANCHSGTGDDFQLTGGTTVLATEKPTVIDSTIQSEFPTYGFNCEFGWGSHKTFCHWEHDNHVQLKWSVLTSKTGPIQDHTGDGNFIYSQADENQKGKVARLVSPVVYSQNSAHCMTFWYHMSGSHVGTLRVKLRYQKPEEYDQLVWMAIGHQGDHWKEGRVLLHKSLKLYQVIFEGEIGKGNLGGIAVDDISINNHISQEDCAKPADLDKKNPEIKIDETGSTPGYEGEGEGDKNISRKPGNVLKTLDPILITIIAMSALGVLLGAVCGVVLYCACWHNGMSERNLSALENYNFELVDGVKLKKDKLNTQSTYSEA", "assay": "NRP-1 b1b2 CendR peptide binding inhibitors, dose response, biochemical, FP and AlphaScreen panel (AID 651650)", "conditions": "NRP-1 b1b2 / RPARPAR peptide binding, FP or AlphaScreen; run 1, at 100 µM (top of the series)", "units": {"inhibition": "%"}, "values": [{"smiles": "COc1ccc(-c2cc(C)no2)cc1S(=O)(=O)NCc1cccc(C)c1", "inhibition": 23.2}, {"smiles": "C[C@@H](NC(=O)c1[nH]cnc1C(=O)Nc1cccc(Cl)c1)c1ccccc1", "inhibition": 54.3}, {"smiles": "Cc1c(CC(=O)O)c(=O)oc2cc(OCc3ccc(F)cc3Cl)ccc12", "inhibition": -12.1}, {"smiles": "CC(C)Cc1ccc(C(C)C(=O)Nc2ccc(O)cc2)cc1", "note": "(stereo not drawn)", "inhibition": 34.6}, {"smiles": "COc1ccc(C(O)c2nc(-c3ccc4ccccc4c3)cs2)cc1", "note": "(stereo not drawn)", "inhibition": 26.1}, {"smiles": "C=CCOc1ccc(C2/C(=C(\\O)c3c(C)[nH]c(C(=O)OC)c3C)C(=O)C(=O)N2CCN(C)C)cc1", "note": "(stereo not drawn)", "inhibition": 3.64}, {"smiles": "CCOC(=O)C1(O)CC(C)=NN1C(=O)c1cccc(Br)c1", "note": "(stereo not drawn)", "inhibition": 35.1}, {"smiles": "CN(Cc1cnn(C)c1)C(=O)c1cc2ccccc2oc1=O", "inhibition": 29.1}, {"smiles": "Cc1cccc(NS(=O)(=O)c2cccs2)c1", "inhibition": 44.9}, {"smiles": "CCCCC1CCC(C(=O)NC2CCS(=O)(=O)C2)CC1", "note": "(stereo not drawn)", "inhibition": 16.6}, {"smiles": "COc1cc2oc(=O)ccc2cc1[C@@H](O)[C@@H]1OC(C)(C)OC1(C)C", "inhibition": 10.7}, {"smiles": "O=C(O)c1ccc(C(=O)Nc2cccc3ccccc23)c(C(=O)O)c1", "inhibition": 76.6}, {"smiles": "CCOC(=O)N1CCN(C(=O)c2cc(COc3ccc(OC)cc3Cl)on2)CC1", "inhibition": 37.8}, {"smiles": "CCOC(=O)CNc1ccc2c(c1)OCO2", "inhibition": 82.2}, {"smiles": "COc1ccc(C2CC(C(F)(F)F)n3nc(C(=O)O)c(Cl)c3N2)cc1OC", "note": "(stereo not drawn)", "inhibition": 46.4}, {"smiles": "CCOC(=O)N1CCN(C(=O)Nc2ccc3nc(C)c(C)nc3c2)CC1", "inhibition": -6.06}, {"smiles": "COc1ccc(N=C2C(=Nc3ccc(OC)cc3)N(c3ccc(N(C)C)cc3)C(=S)N2c2ccc(OC)cc2)cc1", "inhibition": 50.6}, {"smiles": "Cc1ccccc1NC(=O)c1cccc(NC(=O)CCC(=O)O)c1", "inhibition": 28.1}, {"smiles": "NC1=NC[C@@H](Cc2ccc(O)cc2)N1CCCCC1CCCCC1", "inhibition": 26.5}, {"smiles": "O=C(NCCCN1CCCCCC1)c1ccc(CS(=O)(=O)Cc2ccccc2F)o1", "inhibition": 40.3}, {"smiles": "O=[N+]([O-])c1ccc(Nc2nc(NC3CCCCC3)nc(N3CCCC3)n2)cc1", "inhibition": 25.6}, {"smiles": "COc1ccc(-c2csc(NC(CO)c3nc4ccccc4n3CCCO)n2)cc1", "note": "(stereo not drawn)", "inhibition": 41.5}, {"smiles": "CSc1nc2ccccc2c(=O)n1C1CCOC(C)(C)C1", "note": "(stereo not drawn)", "inhibition": 19.3}, {"smiles": "COc1cccc(C(=O)N2N=C(c3ccccc3)CC2(O)C(F)(F)F)c1", "note": "(stereo not drawn)", "inhibition": 35.9}, {"smiles": "Cc1cn([C@H]2C[C@H](O)[C@@H](CCC(=O)NCCc3ccc4ccccc4c3)O2)c(=O)[nH]c1=O", "inhibition": 22.6}, {"smiles": "Cc1ccc(C(=O)Nc2ccccc2-c2ccccc2)cc1S(=O)(=O)Nc1ccccc1", "inhibition": 32.1}, {"smiles": "Cc1nnc(SC(C)C(=O)Nc2ccc(S(=O)(=O)NC3CCCCC3)cc2)s1", "note": "(stereo not drawn)", "inhibition": 21.8}, {"smiles": "CCC1=C(OC(=O)N(CC)CC)N2C(=O)OC(=NCC(=O)OC)[C@]2(C)[C@H]2C1=CC[C@H]1C(=O)N(CC)C(=O)[C@H]12", "inhibition": 11.6}, {"smiles": "COC(=O)c1c(NC(=O)CN(c2ccccc2)S(C)(=O)=O)sc2c1CCCC2", "inhibition": 84}, {"smiles": "CCC1CCCCN1CCCNC(=O)C1CCCN(S(=O)(=O)N2CC(C)CC(C)C2)C1", "note": "(stereo not drawn)", "inhibition": 60.7}, {"smiles": "COc1cc(Cn2nnc3ccccc32)cc(Br)c1O", "inhibition": 37.3}, {"smiles": "O=C1CCN(Cc2ccccc2)S(=O)(=O)c2ccccc21", "inhibition": 54}, {"smiles": "CCOC(=O)C1=C(O)C(=O)N(c2ccccc2)C1c1cccc([N+](=O)[O-])c1", "note": "(stereo not drawn)", "inhibition": 26.5}, {"smiles": "C=C(C)C1CC=C(C)/C(=N\\NC(=O)CNc2ccccc2OC)C1", "note": "(stereo not drawn)", "inhibition": -8.81}, {"smiles": "CCc1ccc(NC(=O)CCn2nc(C)c(S(=O)(=O)N3CCCCC3)c2C)cc1", "inhibition": 51.9}, {"smiles": "CC1(C(=O)NCc2cccc3ccccc23)CCN1Cc1cccc2c1OCO2", "note": "(stereo not drawn)", "inhibition": 21}, {"smiles": "COC(=O)c1ccccc1NC(=O)CSc1nc(C)cc(C)n1", "inhibition": 45.7}, {"smiles": "O=C(c1ccco1)N1CCN(C(=O)c2ccccc2OC(=O)C23CC4CC(CC(C4)C2)C3)CC1", "inhibition": 74.6}]}]}
